# Source: PubChem BioAssay AID2546 (National Center for Advancing Translational Sciences (NCATS), 2010)
# Screen size: about 310,000 compounds; about 11,000 (3.5%) were called active. Roughly 8% stayed inconclusive and do not appear here. Calls come from the whole dose curve; as a rule, active = well fitted inhibition curve with a large enough effect; inconclusive = small, poorly fitted or top-dose-only effect, or effect the other way; inactive = flat fitted curve, though single readings scatter. Only a selection was taken, and actives are over-represented in it overall.
# Assay: VP16 counterscreen qHTS for inhibitors of ROR gamma transcriptional activity;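 note: Gal4-VP16 expression switched on by copper sulfate through the metallothionein promoter; nearly all actives have a fitted effect of over 50% in size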
# Details: Drosophila S2 Gal4-VP16 UAS-luciferase, luminescence, 20 h; series mostly up to 53.6 µM; activity, negative = inhibition: at the top concentration
# % is set by controls: 0 for no effect and ±100 for the full control effect; potency is the fitted concentration of half-maximal effect.
Compound,"activity, negative = inhibition",Potency
C/C(=N\NC(=O)c1ccccc1C)c1ccc(N2CCOCC2)cc1,8.88% (inactive),
C=C(C)COc1ccc(-c2n[nH]c(C)c2-c2ccccc2)c(O)c1,,3.16 µM (active)
COc1ccc(NC(=O)Cn2ncn3c(cc4ccccc43)c2=O)c(OC)c1OC,0.993% (inactive),
COc1cc(OC)c2c(-c3cccc(-c4cccc(N)c4)c3)cc(=O)oc2c1,,10 µM (active)
CCOC(=O)N1CCN(Cc2nc3cc(NC(=O)CC)ccc3n2CC)CC1,0.519% (inactive),
CCC1(C)Cc2c(sc3nnn(CC(=O)Nc4ccc(Cl)cc4)c(=O)c23)CO1 (stereo unspecified),-0.473% (inactive),
O=C(Nc1ccn(Cc2ccccc2)n1)c1cccc(F)c1,-24.1% (inactive),
Cc1cc(Br)ccc1NC(=S)NC1CCCC1,,5.62 µM (active)
COc1ccc(C2=Nn3c(nnc3-c3ccccc3O)SC2)cc1,-17% (inactive),
O=C(Nc1cccnc1)c1cc(Cl)ccc1Cl,-0.679% (inactive),
O=C(CSc1nc2ccccc2s1)Nc1ccc(C(=O)O)cc1,-0.471% (inactive),
CN(c1ccccc1)S(=O)(=O)c1cc(C(=O)Nc2nc3ccccc3[nH]2)ccc1Cl,,3.16 µM (active)
CCOC(=O)C1(CCOc2ccccc2)CCN(Cc2cc(OC)c(O)cc2Cl)CC1,-6.99% (inactive),
COc1cccc(CN2CCN(Cc3ccc4cccc(F)c4n3)CC2CCO)c1 (stereo unspecified),-27.6% (inactive),
COc1ccc(N(C(=O)c2snc(C(N)=O)c2N)C(C(=O)NC2CCCC2)c2ccc(C)o2)c(OC)c1 (stereo unspecified),5.86% (inactive),
CCn1cc(S(=O)(=O)c2cccc(C)c2)c(=O)c2cc(F)c(N3CCN(C)CC3)cc21,0.516% (inactive),
O=[N+]([O-])c1ccc(N(CCO)Cc2ccccc2)c([N+](=O)[O-])c1,-0.982% (inactive),
CC(=O)c1c(C)[nH]c(=S)c(C#N)c1-c1ccc(F)cc1,-8.92% (inactive),
CC(=O)C1(C)N(O)C(C)(C)C(c2cccs2)=[N+]1[O-] (stereo unspecified),,10 µM (active)
COc1cc(/C=N/N2CCN(c3ccccc3)CC2)ccc1OC(C)=O,1.56% (inactive),
Cc1ccc(S(=O)(=O)c2c[nH]c3ccc(C)cc3c2=O)cc1,-3.91% (inactive),
COc1ccccc1-c1n[nH]c2c1[C@H](C)CC[C@H]2C(C)C,,12.6 µM (active)

Compound,"activity, negative = inhibition",Potency
CC(C)(C)n1nnnc1C(c1ccc(F)cc1)N1CCN(Cc2ccc3c(c2)OCO3)CC1 (stereo unspecified),-2.02% (inactive),
Cc1cc(C(=O)NC2CC(C)(C)Cc3c2cnn3-c2ccccc2)n[nH]1 (stereo unspecified),20.9% (inactive),
COc1ccccc1C(=O)OCC(=O)NCCNC(=O)COC(=O)c1ccccc1OC,10.1% (inactive),
Cc1cc(Cl)ccc1NC(=S)NCCCN1CCCC1=O,4.91% (inactive),
COC(=O)c1ccc2c(=O)n(CC3CCCO3)c(=S)[nH]c2c1 (stereo unspecified),,5.01 µM (active)
Cc1ccc(NS(=O)(=O)c2ccc3c(c2)n(C)c(=O)c(=O)n3C)c(C)c1,-22.3% (inactive),
CCc1ccc(-c2cc(C)no2)cc1S(=O)(=O)NCCc1ccc(S(N)(=O)=O)cc1,-22.4% (inactive),
CCn1c(/C=N/NC(=O)c2ccc(OC)cc2)nc2ccccc21,-93% (inactive),
COc1ccccc1NC(=S)N1CCN(c2ccc(F)cc2)CC1,-3.46% (inactive),
C/C(=N\NC(=S)NC1CCCCC1)c1ccc(C)o1,,3.55 µM (active)
CC(C)(C)SCCSC1=CC(=O)CC(c2ccccc2)C1 (stereo unspecified),28.7% (inactive),
O=C(Cn1c(NCCO)nc2ccccc21)c1ccc(Cl)cc1Cl,-4.09% (inactive),
CCCCn1c(=S)[nH]c2ccccc2c1=O,,5.01 µM (active)
C=CCn1c(SCc2csc(C)n2)nc2scc(-c3ccc(C)o3)c2c1=O,-2.23% (inactive),
O=C(/C=C/c1ccc(F)cc1)NCCNC(=O)/C=C/c1ccc(F)cc1,0.732% (inactive),
O=C(c1cc(-c2ccc(O)cc2)on1)N1CCOCC1,-27.7% (inactive),
CC(=O)Nc1ccc(-c2nc3ccccc3o2)cc1,-15.3% (inactive),
CCOC(=O)c1ccc(NC(=O)c2cccnc2)cc1,3.63% (inactive),
O=C(Nc1nnc(C2COc3ccccc3O2)o1)c1ccc(F)cc1 (stereo unspecified),,0.562 µM (active)
Cc1ccc(-c2cnc(NC(=O)CCC(=O)N(C)Cc3ccccc3)n2C)cc1,,4.47 µM (active)
CCNC(=S)N1CCN(C(=O)c2ccco2)CC1,-4.45% (inactive),
O=C(Nc1nc2ccc([N+](=O)[O-])cc2s1)c1ccc(S(=O)(=O)N2CCCc3ccccc32)cc1,,3.98 µM (active)

Compound,"activity, negative = inhibition",Potency
CC(C)Nc1ccc(-n2nc3ccccc3[n+]2[O-])cc1,,10 µM (active)
Cc1cc(C(=O)N/N=C/c2ccccn2)c2ccccc2n1,1.06% (inactive),
CC(C)(C)c1nnc(N/N=C/c2ccc(O)cc2)n(N)c1=O,,2.24 µM (active)
CCOc1ccc(CN(C)C(=O)c2ccc(=O)[nH]c2)cc1,8.5% (inactive),
O=C(CCc1nnc(Cc2ccc3c(c2)OCO3)o1)NCCc1ccccc1Cl,1.16% (inactive),
COCCN1C(=O)C(=O)/C(=C(/O)c2ccc(S(=O)(=O)N3CCOCC3)cc2)C1c1ccc(OC)c(OC)c1 (stereo unspecified),1.7% (inactive),
Cc1ccc(-n2c(C)cc(/C=N\NC(=O)CC(=O)NC(C)C)c2C)cc1,-7.74% (inactive),
COC(=O)CN1C(=O)[C@H]2[C@@H](/C=C/c3ccccc3)N3C(=O)CN(CC4CC4)C(=O)[C@@]3(Cc3ccccc3)[C@H]2C1=O,3.02% (inactive),
COc1ccc(CCNC(=O)CCc2cn(C)c3ccccc23)c(OC)c1,-3.69% (inactive),
O=C1c2cccc3c([N+](=O)[O-])ccc(c23)C(=O)N1CC1CCCO1 (stereo unspecified),,5.62 µM (active)
Cc1ccccc1N/C(SCc1ccc(Cl)cc1)=C(/C#N)C(N)=O,-0.144% (inactive),
N#Cc1ccc(C2N=C(c3ccccc3)NO2)cc1 (stereo unspecified),1.27% (inactive),
COc1ccc(OCc2cn3c(C)cc(C)nc3n2)cc1,-21.6% (inactive),
Cc1nn(CCCC(=O)NCc2ccccc2Cl)c(=O)c2nccn12,-1.04% (inactive),
CC(NC(=O)CCCC1CCCCC1)c1ccc(S(N)(=O)=O)cc1 (stereo unspecified),4.41% (inactive),
COC(=O)c1cccnc1NC(=S)NC(C)C,,4.47 µM (active)
CCc1ccccc1NC(=O)c1ccc2snnc2c1,1.19% (inactive),
O=C(Nc1ccc(N2CCOCC2)c(Cl)c1)c1ccc(S(=O)(=O)N2CCOCC2)cc1,-8.97% (inactive),
COc1ccc(C(=O)Cc2cnn(-c3ccccc3)c2)c(O)c1,-9.96% (inactive),
Cc1nc2ccc(C(=O)N/N=C/c3ccc(O)cc3)cc2[nH]1,1.9% (inactive),
O=C1Nc2ccccc2/C1=C/c1ccnc2ccccc12,16.7% (inactive),
Cc1cc(OCc2cc(C(=O)NCc3cc(C(C)C)no3)no2)cc(C)c1Cl,-8.7% (inactive),

Compound,"activity, negative = inhibition",Potency
O=C(Nc1ccncc1)Nc1ccc(F)cc1,-1.61% (inactive),
O=C(CCN1CCN(c2ccccc2)CC1)NNC(=S)Nc1ccccc1,-17.3% (inactive),
COc1ccc(-c2nonc2NC(=O)c2oc3ccc(F)cc3c2C)cc1OC,-10.6% (inactive),
COc1ccc(NC(=O)CN2C(=O)COc3ccc(S(=O)(=O)N4CCOCC4)cc32)cc1,2.73% (inactive),
COc1cccc(-c2cc(C(=O)N/N=C/c3ccc(OC)c(COC(C)=O)c3)c3ccccc3n2)c1,0.568% (inactive),
COc1cc(S(=O)(=O)N2CCN=C2c2ccccc2)ccc1Cl,6.16% (inactive),
CCOc1cc2[nH]c(=S)n(Cc3ccc(C(=O)N4CCN(C)CC4)cc3)c(=O)c2cc1OCC,-12.6% (inactive),
COc1ccc(-c2csc(Nc3ccc(O)cc3)n2)cc1,,12.6 µM (active)
O=C(NNC(=S)NC1CCCCC1)c1ccccc1Cl,-4.51% [at 10 µM] (inactive),
CCn1c(C(C)C)n[nH]c1=S,2.29% (inactive),
Cc1ccc(Nc2nc(-c3ccc(O)cc3O)cs2)nc1,,11.2 µM (active)
CC1=C(C(N)=O)C(c2ccc(F)cc2)n2nc(CCCO)nc2N1 (stereo unspecified),7.17% (inactive),
CCC(C)(C)NC(=O)C(c1ccc(O)cc1)N(Cc1ccco1)C(=O)CCC(=O)Nc1ccccn1 (stereo unspecified),-2.82% (inactive),
O=C(COc1nsnc1N1CCOCC1)Nc1ccccc1Cl,1.93% (inactive),
O=C(N/N=C/c1ccc(OC(=O)c2ccccc2Cl)cc1)c1ccc(O)cc1,0.0845% (inactive),
COc1cc2ccccc2cc1C(=O)N(CCN(C)C)c1nc2c(F)cccc2s1,-13.9% (inactive),
CC(=O)c1sc(NC(=O)c2ccc(C)cc2)nc1C,-5.98% (inactive),
Cc1ccccc1-n1cc(CNC(=O)C2CCC(=O)N(C3CC3)C2)cn1 (stereo unspecified),-2.71% (inactive),
COC(=O)CSc1nnc(NC(=O)CCc2ccccc2)s1,-9.32% (inactive),
C/C(=N\NC(=S)NCc1ccccc1)C1CCCCC1,,1 µM (active)
CCc1cccc(OC2OC(CO)C(O)C(O)C2NC(C)=O)c1 (stereo unspecified),3.54% (inactive),
CCN1CCN(C(=O)C2CCN(S(=O)(=O)c3cc(Cl)ccc3Cl)CC2)CC1,4.33% (inactive),

Compound,"activity, negative = inhibition",Potency
CSc1ncc(Cl)c(C(=O)Nc2cc(C)ccc2C)n1,2.76% (inactive),
CCn1c(O)c(N=NC2=NC(=O)CS2)c2cc(C)ccc21,,12.6 µM (active)
CCOC(=O)[C@@H]1[C@H]2COc3cc(OC)ccc3[C@@H]2N2C(=O)N(c3cccc(C)c3)C(=O)[C@@]12C,-2.17% (inactive),
Cc1ccc(CSCC(N)C(=O)O)cc1 (stereo unspecified),-1.53% (inactive),
COc1ccccc1CNC(=O)C1CCN(S(=O)(=O)c2ccc3c(c2)CC(C)N3C(=O)C2CC2)CC1 (stereo unspecified),1.44% (inactive),
Cc1cc(-n2nc(C)cc2C)n2nc(C)c(-c3ccccc3)c2n1,7.94% (inactive),
Cc1[nH]n(-c2ccccc2)c(=O)c1N=Nc1ccccc1C(=O)N1CCCCC1,3.52% (inactive),
CC(C)NS(=O)(=O)c1ccc(OCC(=O)NC2CCCCCC2)cc1,-4.5% (inactive),
COc1cccc(-n2cc(C(=O)O)c3ccccc3c2=O)c1,-0.477% (inactive),
Cc1nnc(NC(=O)Nc2ccc(Cl)c(Cl)c2)s1,1.23% (inactive),
COc1cccc(C(C(=O)NC2CCCC2)N(C(=O)c2ccco2)c2cccc(C(C)=O)c2)c1OC (stereo unspecified),8.49% (inactive),
OC(COc1ccc(F)cc1Cl)CN1CCc2ccccc2C1 (stereo unspecified),-8.96% (inactive),
CN(c1cccc(NC(=O)c2ccc(CN3CCc4ccccc4C3)cc2)c1)S(C)(=O)=O,-3.37% (inactive),
CCOc1ccc(NC(=O)[C@H](C)NC(=O)C2CC(=O)N(c3ccc(OC)cc3)C2)cc1 (stereo partly specified),-0.627% (inactive),
CCOc1ccc(S(=O)(=O)Nc2ccc(S(=O)(=O)Nc3cc(OC)ccc3OC)cc2)cc1,6.25% (inactive),
CN(C)S(=O)(=O)c1ccc(NC(=O)N2CCOCC2)cc1,-9.25% (inactive),
Cn1c(CNC(=O)c2ccccc2F)nnc1SCc1ccc(F)cc1,-1.58% (inactive),
Cc1c(Cl)cccc1NC(=S)N(Cc1ccccc1)Cc1cccnc1,-4.7% (inactive),
